This note sets out measurements from PubChem BioAssay (NCI).

A short description of experiment [1]: NCI Yeast Anticancer Drug Screen. Data for the rad50 strain (AID 155).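 Also: 0% = growth of vehicle-only cultures of the same strain.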 The following applies: S. cerevisiae rad50 strain growth inhibition; at 50.0 µM; hits give high values. The method, boiled down:
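Genetically altered yeast (DNA repair pathway); compound treatment; growth inhibition vs vehicle ctrl.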

A short description of experiment [2]: NCI Yeast Anticancer Drug Screen. Data for the mec2-1 strain (AID 157). The following applies: S. cerevisiae mec2-1 strain, at 50.0 µM, hits give high values. The method, boiled down:
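Each compound was tested on mec2-1 yeast, a strain altered in DNA damage repair or cell cycle control. Growth inhibition is reported relative to vehicle.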

A short description of experiment [3]: NCI Yeast Anticancer Drug Screen. Data for the sgs1 mgt1 strain (AID 161).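 Also: 0% = growth of cultures given vehicle only.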 As to conditions: S. cerevisiae sgs1 mgt1 strain, at 50.0 µM, hits give high values. Put shortly: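 Genetically altered yeast, compound exposure, growth inhibition relative to vehicle.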
A short description of experiment [4]: NCI Yeast Anticancer Drug Screen. Data for the cln2 rad14 strain (AID 165).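 Also: 0% = growth equal to vehicle treated cultures.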 As to conditions: S. cerevisiae cln2 rad14 strain, at 50.0 µM, hits give high values. Put shortly:
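Test compounds were added to cln2 rad14 yeast cultures; inhibition of growth was then determined by comparison with vehicle treatment.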

The nature of experiment [5]: NCI Yeast Anticancer Drug Screen. Data for the bub3 strain (AID 167). As to conditions: S. cerevisiae bub3 mutant strain, at 50.0 µM, hits give high values. The method, boiled down: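 Yeast carrying a defined mutation is treated with each compound, and growth is compared with that of vehicle-exposed cells to give inhibition.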
A short description of experiment [6]: NCI Yeast Anticancer Drug Screen. Data for the mlh1 rad18 strain (AID 175). The following applies: S. cerevisiae mlh1 rad18 strain growth inhibition; at 50.0 µM; hits give high values. The method, boiled down: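 Inhibition values reflect reduced growth of mutant yeast versus vehicle-treated controls following compound exposure; the mutations affect DNA damage repair.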

The panel holds about 79,000 compounds, 15% with a hit somewhere; the sample as a whole holds those more often. Values without a mark were called inactive. Activity calls are given as the source filed them. Rule as the data show it: active = growth inhibition above about 70%; inactive = the rest.

As to `OCC(O)C1OC2CC1Nc1ccccc1N2` (stereo not given), the growth inhibition was -30.6% in experiment [1]; -21.3% in experiment [2]; 9.6% in experiment [3]; 17.3% in experiment [4]; -15.1% in experiment [5]; -12.7% in experiment [6].

For the compound `CN1c2cccc3cccc(c23)NC12CCCCC2`, the growth inhibition in experiment [1] was 0.6%; in experiment [2], -20.5%; in experiment [3] it was -10.8%; in experiment [4], -62.2%; in experiment [5], 14.2%; in experiment [6] it was -10.8%.

For `CSc1ccc(NC(=O)Nc2cc(Cl)c(Cl)cc2C)cc1`, the growth inhibition in experiment [1] was 4.7%; in experiment [2] it was 60.5%; in experiment [3], 46.8%; in experiment [4] it was -1.95%; in experiment [5], 35%; in experiment [6] it was 25.2%.

Consider `O=C(O)C(Br)C(Br)C(=O)Nc1ccc(F)cc1` (stereo not given), for which the growth inhibition was 99.7% (active) in experiment [1]; 99.7% (active) in experiment [2]; 99.7% (active) in experiment [3]; 98.3% (active) in experiment [4]; 99.7% (active) in experiment [5]; 99.3% (active) in experiment [6].

As to `CC1CSC(C)(C)C(=O)N1` (stereo not given), the growth inhibition in experiment [1] is 16.2%; in experiment [2] it was 14.8%; in experiment [3] it was 2.35%; in experiment [4], -26.8%; in experiment [5] it was 13.8%; in experiment [6], 19.9%.

Turning to `O=C1CN(c2ccccc2)C(=O)CN1/N=C/c1ccc(O)c(O)c1`, the growth inhibition is -35.2% in experiment [1]; 8.75% in experiment [2]; -3.25% in experiment [3]; 12.7% in experiment [4]; -2.55% in experiment [5]; -11.2% in experiment [6].

Regarding `C=CN1C(=O)c2ccccc2C1=O`, the growth inhibition in experiment [1] was -12.8%; in experiment [2], -12.4%; in experiment [3], -8.95%; in experiment [4], 6.3%; in experiment [5] it was -6.5%; in experiment [6], -24%.

Turning to `COc1ccc(NC(=O)CC(=O)N2N=C(N(c3ccccc3)c3ccccc3)CC2c2ccccc2)cc1` (stereo not given), the growth inhibition in experiment [1] was 4.75%; in experiment [2], 2.05%; in experiment [3] it was 12.2%; in experiment [4], 26.3%; in experiment [5], 17.6%; in experiment [6] it was -29.8%.

Turning to `O=C(N/N=C/c1ccccc1)c1c(F)c(F)c(F)c(F)c1F`, the growth inhibition was -27.6% in experiment [1]; 9% in experiment [2]; -32.9% in experiment [3]; 12.2% in experiment [4]; 0.6% in experiment [5]; 0.6% in experiment [6].

For `O=c1[nH]c2nc3ccccc3c(=O)n2/c1=C/c1ccc(O)cc1`, the growth inhibition in experiment [1] was 9.6%; in experiment [2] it was 2.3%; in experiment [3] it was -12%; in experiment [4] it was 8.95%; in experiment [5], 7.3%; in experiment [6], -19.8%.

As for `OCC(O)COc1ccc(OCc2ccccc2)cc1` (stereo not given), the growth inhibition in experiment [1] was 2.65%; in experiment [2] it was -12.1%; in experiment [3] it was -3.4%; in experiment [4], -21.5%; in experiment [5] it was -5.05%; in experiment [6], -20.3%.

With `CCOc1ccccc1N1C(=O)CSC1=S`, the growth inhibition is 15.2% in experiment [1]; 14.2% in experiment [2]; 51.2% in experiment [3]; -14% in experiment [4]; 48.9% in experiment [5]; 30.2% in experiment [6].

As to `O=C(O)CCSC1(SCCC(=O)O)CCCCC1`, the growth inhibition in experiment [1] was -23.9%; in experiment [2], -17.9%; in experiment [3] it was -8.55%; in experiment [4], -3.25%; in experiment [5] it was -9%; in experiment [6], -23.6%.

With `CCOC(=O)c1ccc(=O)n2c1[nH]c1ccccc12`, the growth inhibition is 9.05% in experiment [1]; -5.65% in experiment [2]; -15.5% in experiment [3]; -0.45% in experiment [4]; -2.75% in experiment [5]; -5.45% in experiment [6].

Take `CCOC(=O)/C=C/C(=O)N(C)c1ccccc1`: the growth inhibition in experiment [1] was -12.2%; in experiment [2], -7.15%; in experiment [3], -5.3%; in experiment [4], -0.5%; in experiment [5] it was -12.7%; in experiment [6] it was -18.6%.

With `CCc1cccc(C)c1NC(=O)C(=O)Cc1nc2ccccc2s1`, the growth inhibition in experiment [1] is 0.75%; in experiment [2] it was -7.6%; in experiment [3] it was -9.8%; in experiment [4], -2.15%; in experiment [5] it was -58%; in experiment [6] it was -6.15%.

On to `O=[N+]([O-])c1cccc(N=C(c2ccccc2)N(O)c2ccccc2)c1`, for which the growth inhibition in experiment [1] was 1.8%; in experiment [2], -19.2%; in experiment [3], 0.85%; in experiment [4] it was 31.9%; in experiment [5], 10.9%; in experiment [6], 15.8%.

`CC(CO)CCNc1ncnc2c1ncn2CCC(=O)O` (stereo not given): the growth inhibition in experiment [1] was -8.7%; in experiment [2] it was 6%; in experiment [3], -29.9%; in experiment [4] it was -23.5%; in experiment [5] it was 17.2%; in experiment [6], -0.95%.

Turning to `COc1cccc(OC(=O)Nc2ccccc2)c1`, the growth inhibition is 2.6% in experiment [1]; -10.6% in experiment [2]; -9.85% in experiment [3]; -41.3% in experiment [4]; -20.6% in experiment [5]; 3.25% in experiment [6].

As to `CCN(CC)Cc1ccccc1COC(=O)c1ccc(OC)cc1`, the growth inhibition is -0.1% in experiment [1]; -3.45% in experiment [2]; 14.8% in experiment [3]; -15.2% in experiment [4]; -7.25% in experiment [5]; 11.3% in experiment [6].
